PubChem BioAssay
Records with an inconclusive call do not appear. The source made the active and inactive calls. Unless noted, cut-off not given; nearly all actives show AC50 up to about 26 µM.

How the values were obtained:
[1] = growth inhibition of DIPG glioma cells, dose response, cell-based, SU-DIPG-XVII, MIPE5.0, CellTiter-Glo, qHTS (AID 1347060); conditions: SU-DIPG-XVII viability, CellTiter-Glo ATP luminescence;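 on AC50: cells exposed to compound for 48 hours before viability readout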
[2] = growth inhibition of DIPG glioma cells, dose response, cell-based, SU-DIPG-XIII, MIPE4.0, CellTiter-Glo, qHTS (AID 1347061; cut-off not given, nearly all actives have AC50 up to about 37 µM;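 further: cells exposed to compound for 48 hours before readout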); conditions: SU-DIPG-XIII viability, CellTiter-Glo ATP luminescence
[3] = growth inhibition of DIPG glioma cells, dose response, cell-based, JHH-DIPG-1, MIPE4.0, CellTiter-Glo, qHTS (AID 1347062; cut-off not given, nearly all actives have AC50 up to about 27 µM;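 on AC50: cells exposed to compound for two days before readout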); conditions: JHH-DIPG-1 viability, CellTiter-Glo ATP luminescence
[4] = growth inhibition of DIPG glioma cells, dose response, cell-based, SU-DIPG-IV, MIPE4.0, CellTiter-Glo, qHTS (AID 1347063; cut-off not given, nearly all actives have AC50 up to about 30 µM;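 further: compound exposure lasted 48 hours before the viability readout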); conditions: SU-DIPG-IV viability, CellTiter-Glo ATP luminescence
[5] = viability loss in pontine glioma line – cell-based, SU-DIPG-XXV, MIPE5.0, CellTiter-Glo, qHTS, dose response (AID 1347065); conditions: CellTiter-Glo ATP luminescence;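 further: cells exposed to compound for 48 hours before ATP readout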
[6] = SU-DIPG-VI glioma cell viability, MIPE4.0 library, CellTiter-Glo luminescence, qHTS (AID 1347066; cut-off not given, nearly all actives have AC50 up to about 30 µM;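 further: cells exposed to compound for 48 hours before readout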); conditions: CellTiter-Glo ATP luminescence
[7] = JHH-DIPG-1 glioma cell viability, MIPE5.0 library, CellTiter-Glo luminescence, qHTS (AID 1347067); conditions: JHH-DIPG-1 glioma viability, CellTiter-Glo ATP luminescence;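 further: cells exposed to compound for 48 hours before readout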
[8] = SU-DIPG-XXV glioma cell viability, MIPE5.0 library, qHTS (AID 1347068; cut-off not given, nearly all actives have IC50 up to about 30 µM;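 on IC50: cells exposed to compound for 48 hours before viability readout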)
[9] = growth inhibition of DIPG glioma cells, dose response, cell-based, SU-DIPG-XIII, MIPE5.0, CellTiter-Glo, qHTS (AID 1347064; cut-off not given, nearly all actives have AC50 up to about 23 µM;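 on AC50: cells exposed to compound for 48 hours before the viability read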); conditions: SU-DIPG-XIII viability, CellTiter-Glo ATP luminescence
[10] = survival rescue of mitochondrial mutant cells in low glucose, primary screen, MELAS cybrids, Rieske KO mouse fibroblasts, CellTiter-Glo (AID 1508586;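 active means mean z-score across replicates of 1.96 or higher in either the MELAS or the Rieske mutant cell line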;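 further: z relative to plate mean and SD of compound and empty wells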)
[11] = sensitizers of A549 cells to miR-34 induction, primary screen, imaging, A549 dox-inducible miR-34, nuclei and caspase counts (AID 1347080;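 active means compounds whose cell count with miR-34 switched on is under 0.7 times the count with it off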); conditions: A549 miR-34 inducible, Hoechst nuclei count, 48 h
[12] = MELAS cybrid survival, CellTiter-Glo 48 h, stronger effect = higher value
[13] = Rieske KO mouse fibroblast survival, CellTiter-Glo 72 h

Question: Which AC50 [1] does the source give for `CNC1CCC(N(Cc2cccc(-c3ccncc3)c2)C(=O)c2sc3c(F)ccc(F)c3c2Cl)CC1` (configuration not stated) here?
Answer: 23500 nM (active)

Question: What about the AC50 [2] of the same molecule?
Answer: 14800 nM (active)

Question: And the AC50 [3]?
Answer: 26400 nM (active)

Question: And the AC50 [4]?
Answer: 23500 nM (active)

Question: And the AC50 [5]?
Answer: 18600 nM (active)

Question: What about the AC50 [6] of the same molecule?
Answer: 23500 nM (active)

Question: What about the AC50 [7] of the same molecule?
Answer: 26300 nM (active)

Question: For `COc1ccc(OC)c(-c2nnc3ccc(-c4ccc(OC)c(O[C@@H]5CCOC5)c4)nn23)c1`, which AC50 [1] is on record?
Answer: 2950 nM (active)

Question: What about the AC50 [2] of the same molecule?
Answer: 26400 nM (active)

Question: And the AC50 [3]?
Answer: 7430 nM (active)

Question: And the AC50 [4]?
Answer: 14800 nM (active)

Question: What about the AC50 [5] of the same molecule?
Answer: 2630 nM (active)

Question: What about the AC50 [6] of the same molecule?
Answer: 11800 nM (active)

Question: What does the source list for `CN[C@@H](C)[C@H]1[C@H](O)C[C@@]2(C)[C@@H]3CC[C@H]4C(C)(C)[C@@H](NC)CC[C@@]45C[C@@]35CC[C@]12C`?
Answer: outcome [1]: inactive; outcome [2]: inactive; outcome [3]: inactive; outcome [4]: inactive; outcome [5]: inactive; outcome [6]: inactive; outcome [7]: inactive; outcome [8]: inactive

Question: With `CC(C)C[C@H](NC(=O)[C@@H](NC(=O)c1cccc(-c2ccccc2)n1)[C@@H](C)O)B(O)O` as the molecule, how does the AC50 [1] read?
Answer: 45.6 nM (active)

Question: And the AC50 [2]?
Answer: 16600 nM (active)

Question: What about the AC50 [3] of the same molecule?
Answer: 52.6 nM (active)

Question: And the AC50 [4]?
Answer: 23.5 nM (active)

Question: And the AC50 [5]?
Answer: 20.4 nM (active)

Question: And the AC50 [6]?
Answer: 66.2 nM (active)

Question: And the AC50 [7]?
Answer: 81.1 nM (active)

Question: And the IC50 [8]?
Answer: 25.7 nM (active)

Question: Which AC50 [1] does the source give for `C[N+](C)([O-])CCNc1ccc(NCC[N+](C)(C)[O-])c2c1C(=O)c1c(O)ccc(O)c1C2=O` here?
Answer: 9340 nM (active)

Question: What about the outcome [2] of the same molecule?
Answer: inactive

Question: And the outcome [3]?
Answer: inactive

Question: What about the outcome [4] of the same molecule?
Answer: inactive

Question: What about the outcome [6] of the same molecule?
Answer: inactive

Question: What about the IC50 [8] of the same molecule?
Answer: 1.32 nM (active)

Question: With `C/C=C1\NC(=O)[C@H]2CSSCC/C=C\[C@H](CC(=O)N[C@H](C(C)C)C(=O)N2)OC(=O)[C@H](C(C)C)NC1=O` as the molecule, how does the AC50 [1] read?
Answer: 83.3 nM (active)

Question: What about the AC50 [2] of the same molecule?
Answer: 14.8 nM (active)

Question: What about the AC50 [3] of the same molecule?
Answer: 11.8 nM (active)

Question: And the AC50 [4]?
Answer: 9.35 nM (active)

Question: What about the AC50 [5] of the same molecule?
Answer: 59 nM (active)

Question: What about the IC50 [8] of the same molecule?
Answer: 3720 nM (active)

Question: For `CC(C)(O)CCc1ccc(OCc2cc(-c3cccc(OC(F)F)c3)c3ncccc3c2)cc1`, which AC50 [1] is on record?
Answer: 23500 nM (active)

Question: And the outcome [2]?
Answer: inactive

Question: What about the outcome [3] of the same molecule?
Answer: inactive

Question: And the outcome [4]?
Answer: inactive

Question: And the outcome [6]?
Answer: inactive

Question: And the AC50 [7]?
Answer: 23500 nM (active)

Question: Which results are given for `O=C(NC[C@H](O)CO)c1ccncc1Nc1ccc(I)cc1F`?
Answer: AC50 [1]: 742 nM (active); AC50 [2]: 1320 nM (active); AC50 [3]: 1480 nM (active); AC50 [9]: 417 nM (active); AC50 [5]: 590 nM (active); outcome [6]: inactive; AC50 [7]: 332 nM (active); outcome [8]: inactive

Question: What does the source list for `CO[C@H]1/C=C/O[C@@]2(C)Oc3c(C)c(O)c4c(O)c(c5c(nc6cc(C)ccn65)c4c3C2=O)NC(=O)/C(C)=C\C=C\[C@H](C)[C@H](O)[C@@H](C)[C@@H](O)[C@@H](C)[C@H](OC(C)=O)[C@@H]1C`?
Answer: AC50 [1]: 16600 nM (active); outcome [2]: inactive; outcome [3]: inactive; AC50 [9]: 13200 nM (active); AC50 [5]: 23500 nM (active); AC50 [7]: 14800 nM (active); z-score [10, 12]: 0.239 (inactive); z-score [10, 13]: -0.714

Question: With `Cn1cc(-c2ccc3ncc(Cc4ccc5ncccc5c4)n3n2)cn1` as the molecule, how does the outcome [1] read?
Answer: inactive

Question: And the outcome [2]?
Answer: inactive

Question: And the outcome [3]?
Answer: inactive

Question: And the outcome [9]?
Answer: inactive

Question: What about the outcome [5] of the same molecule?
Answer: inactive

Question: And the outcome [6]?
Answer: inactive

Question: What about the outcome [7] of the same molecule?
Answer: inactive

Question: What about the outcome [8] of the same molecule?
Answer: inactive

Question: What about the fold change ([11]; stronger effect = lower value, cell number ratio, induced over uninduced) of the same molecule?
Answer: 0.865 (inactive)

Question: What about the fold change ([11]; measured here: relative caspase fold change +Dox/-Dox) of the same molecule?
Answer: 0.902

Question: What about the cell count ([11]; measured here: total cells with miR-34 induction, stronger effect = lower value) of the same molecule?
Answer: 8680

Question: And the cell count ([11]; measured here: total cells without miR-34 induction)?
Answer: 10000

Question: What about the z-score [10, 12] of the same molecule?
Answer: -0.376 (inactive)

Question: What about the z-score [10, 13] of the same molecule?
Answer: 0.544
